Shown are actives, neighbours in structure and some others; about 6.3% of the full set was active somewhere.
Gal4-VP16 FLuc = Gal4-VP16 reporter inhibition counter-screen; Drosophila S2 Gal4-VP16 UAS-luciferase, luminescence, 20 h; Potency, µM (titrated, usually from 53.6 µM), most hits filed as inhibitors; 3.5% of 310,000 active; AID 2546;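 also: Gal4-VP16 expression switched on by copper sulfate through the metallothionein promoter; nearly all actives have a fitted effect of over 50% in size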
ATXN2 expr inh = ATXN2 expression inhibition; Potency, µM (highest dose often 57 µM), most hits filed as inhibitors; HEK-293 ATXN2-luciferase reporter, luminescence, 24 h; AID 1745845; 0.72% of 360,000 active; also: nearly all actives have a fitted effect of over 55% in size
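ATXN2-luciferase reporter cells (luciferase flanked by upstream and downstream ATXN2 gene portions) were treated 24 h at 37 °C with compounds at up to 57 uM. SteadyGlo luminescence gave expression; GF-AFC fluorescence gave viability.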
HepG2 tox = kills HepG2 cells in TGF-b inhibitor counter-screen; HepG2 CAGA-GFP viability, ATP luminescence, 18 h; Potency, µM (top dose mostly 46.1 µM), usual class: cytotoxic; 0.76% of 410,000 active; AID 588856
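HepG2 CAGA-GFP cells (1000/well, DMEM with 1% FBS) received compound, then TGF-beta at 500 pg/mL final, and were incubated 18 hours at 37 degrees C. Viability was read by CellTiter-Glo luminescence. Media-only wells were set as complete cell-killing and DMSO as no toxicity.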
RORgamma inh = blocks mouse ROR gamma transcriptional activity; AID 2551; 5.4% of 310,000 active; Drosophila S2 Gal4-RORgamma UAS-luciferase reporter, 20 h; P51450; Potency, µM (top dose mostly 53.6 µM), usual class: inhibitors; also: nearly all actives have a fitted effect of over 60% in size
Target sequence (P51450 whole entry, looked up, the tested form may be a part): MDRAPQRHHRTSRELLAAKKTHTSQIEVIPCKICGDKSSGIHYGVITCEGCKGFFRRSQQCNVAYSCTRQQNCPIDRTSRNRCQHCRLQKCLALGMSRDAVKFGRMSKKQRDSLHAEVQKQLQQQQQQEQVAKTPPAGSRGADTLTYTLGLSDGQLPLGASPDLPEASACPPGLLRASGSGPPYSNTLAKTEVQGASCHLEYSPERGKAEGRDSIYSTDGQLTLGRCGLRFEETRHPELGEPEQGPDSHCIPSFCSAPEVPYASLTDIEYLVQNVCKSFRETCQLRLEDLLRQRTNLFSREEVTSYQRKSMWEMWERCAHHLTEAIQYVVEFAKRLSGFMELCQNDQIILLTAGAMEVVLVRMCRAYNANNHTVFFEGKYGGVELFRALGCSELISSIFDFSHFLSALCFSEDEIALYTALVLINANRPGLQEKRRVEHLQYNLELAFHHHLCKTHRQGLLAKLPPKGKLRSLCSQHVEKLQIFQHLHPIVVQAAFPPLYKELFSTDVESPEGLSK
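A Gal4/UAS one-hybrid system in insect cells: metallothionein-promoter Gal4–ROR gamma fusion plus Photinus luciferase reporter. Copper sulfate 700 uM final, 20 hr ambient incubation, luminescent detection after 10 min with reagent.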
TGFb inhibitor = TGF-b pathway inhibition. HepG2 CAGA-GFP TGF-b/SMAD3 reporter, GFP fluorescence, 18 h; TGF-beta stimulated, 500 pg/mL final. Potency, µM (series often up to 46.1 µM), hits mostly inhibitors. 1.2% of 410,000 active. AID 588855; also: nearly all actives have a fitted effect of over 65% in size
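Read-out: total well GFP (ex488/em500-530) summed from mean per-cell fluorescence. Cells: HEPG2 CAGA-GFP, 1% FBS DMEM, 18 h at 37 degrees C with 500 pg/mL final TGF-beta. Unstimulated wells served as the full-inhibition control; stimulated DMSO wells = 0%.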
S2 tox = reduces viability in counter-screen for ATXN expression inhibitors; Potency, µM (highest dose often 56.7 µM), hits mostly cytotoxic; 0.49% of 400,000 active; AID 651635; S2 cells (HEK-293 line with an ATXN2-luciferase reporter) viability, CellTiter-Fluor protease fluorescence, 24 h; also: nearly all actives have a fitted effect of over 40% in size
Large screens that a line does not name were inactive. Calls follow the shape of the dose curve; as a rule, active = well fitted curve in the direction sought with a large enough effect; inconclusive = small, poorly fitted or top-dose-only effect, or another doubt; inactive = no such curve, though single readings can be large; an effect the other way counts as inactive or inconclusive.

O=C(COC(=O)CCc1ccccc1)Nc1cc(S(=O)(=O)N2CCOCC2)ccc1N1CCCC1	none
C=C1CCN(C(C(=O)NCc2ccc(Cl)c(Cl)c2)C(C)C)S(=O)(=O)c2ccccc21 (configuration not stated)	TGFb inhibitor inconclusive (no result: ATXN2 expr inh, S2 tox)
CCCCCC(=O)N1C[C@H](O)[C@@H](n2cc(-c3ccc(F)cc3)nn2)C[C@@H]1c1ccc(OC)cc1	ATXN2 expr inh inconclusive, TGFb inhibitor inconclusive, S2 tox inconclusive (no result: Gal4-VP16 FLuc, RORgamma inh)
CC(Nc1ccc(Br)cc1)C(=O)NC(=O)NC1CCCCC1 (configuration not stated)	S2 tox inconclusive (no result: Gal4-VP16 FLuc, ATXN2 expr inh, RORgamma inh)
C[C@@H]1COc2cccc(N3CCC[C@@H]3CO)c2S(=O)(=O)N1	none (no result: Gal4-VP16 FLuc, HepG2 tox, RORgamma inh, TGFb inhibitor)
O=C(CCNS(=O)(=O)c1cccc2nonc12)Nc1ccc(F)cc1	none (no result: Gal4-VP16 FLuc, RORgamma inh)
CC1CCCN(c2ccc3nc4ccccc4c(=O)n3n2)C1 (configuration not stated)	Gal4-VP16 FLuc 4.47µM, ATXN2 expr inh inconclusive, RORgamma inh 8.91µM, TGFb inhibitor inconclusive
COc1ccc2[nH]cc(CCNc3ncncc3-c3ccccc3C)c2c1	Gal4-VP16 FLuc inconclusive (no result: ATXN2 expr inh, HepG2 tox, TGFb inhibitor, S2 tox)
COc1ccccc1/C=C/C(=O)NC(=S)Nc1ccccn1	Gal4-VP16 FLuc 5.6µM, RORgamma inh 4.5µM (no result: ATXN2 expr inh)
Cc1cc(NCCN2CCOCC2)n2ncc(-c3ccccc3)c2n1	Gal4-VP16 FLuc 10µM, RORgamma inh 3.5µM
Cc1ccc2oc(-c3cccc(NC(=O)COc4ccc(Cl)cc4)c3C)nc2c1	none (no result: Gal4-VP16 FLuc, ATXN2 expr inh, RORgamma inh, S2 tox)
Cc1ccc(NC(=O)c2cc(C)n(-c3ccccc3)c2C)cc1	Gal4-VP16 FLuc 6.31µM, ATXN2 expr inh inconclusive, RORgamma inh 4.47µM
Cc1c(C)n(Cc2ccccc2)c2ccc(C(=O)OCCCN(C)C)cc12	HepG2 tox 17.8µM, RORgamma inh inconclusive, TGFb inhibitor inconclusive, S2 tox inconclusive
CCOc1ccccc1-c1nnc2n1N=C(c1ccc(OC)cc1)CS2	RORgamma inh inconclusive (no result: ATXN2 expr inh, HepG2 tox, TGFb inhibitor, S2 tox)
Cc1ccc(NC(=O)c2csc(-c3ccccc3)c2C)cc1	Gal4-VP16 FLuc 2µM, ATXN2 expr inh inconclusive, RORgamma inh 2µM, S2 tox inconclusive
Cc1ccc(OCCN2CCC2(C)C(=O)NCc2ccc(C(F)(F)F)cc2)cc1 (configuration not stated)	TGFb inhibitor 13µM (no result: Gal4-VP16 FLuc, RORgamma inh)
O=C(N/N=C/c1cccc(OC(=O)N2CCOCC2)c1)c1cccs1	Gal4-VP16 FLuc 13µM, RORgamma inh inconclusive
CCOC(=O)c1c(NC(=O)CN2CCN(S(=O)(=O)c3cc(Cl)ccc3Cl)CC2)sc(C(=O)N(C)C)c1C	TGFb inhibitor 10µM, S2 tox inconclusive (no result: Gal4-VP16 FLuc, RORgamma inh)
CN(C)c1ccc(/C=N/NC(=O)c2ccccn2)cc1	Gal4-VP16 FLuc inconclusive, ATXN2 expr inh inconclusive (no result: S2 tox)
O=C(c1ccccc1)c1coc2c1C(=O)c1ccccc1C2=O	Gal4-VP16 FLuc inconclusive, HepG2 tox 10µM, RORgamma inh 18µM, TGFb inhibitor inconclusive
CC1=NN(c2ccccc2C(=O)O)C(=O)C1N=Nc1ccccc1 (configuration not stated)	S2 tox inconclusive (no result: ATXN2 expr inh)
Cc1ccc(-c2cc(NC(=O)CCl)n(-c3ccccc3)n2)cc1	Gal4-VP16 FLuc 5µM, ATXN2 expr inh inconclusive, RORgamma inh 6.3µM, TGFb inhibitor inconclusive, S2 tox inconclusive
Cc1cc(Br)cn2c(Cc3ccccc3)c(-c3cccc(Br)c3)nc12	none (no result: Gal4-VP16 FLuc, RORgamma inh)
CCOC(=O)C1=C(c2ccccc2)NC(=S)NC1C (configuration not stated)	Gal4-VP16 FLuc inconclusive, RORgamma inh 10µM, S2 tox inconclusive
Cn1nc([N+](=O)[O-])nc1S(C)(=O)=O	Gal4-VP16 FLuc inconclusive, ATXN2 expr inh inconclusive, HepG2 tox 20µM, RORgamma inh 5µM, TGFb inhibitor 13µM, S2 tox inconclusive
CCn1c(SCC(=O)NCc2ccco2)nc2ccccc2c1=O	none
CCOC(=O)CSc1cccc2cccnc12	Gal4-VP16 FLuc 10µM, ATXN2 expr inh 20µM, HepG2 tox 8.9µM, RORgamma inh inconclusive, TGFb inhibitor inconclusive, S2 tox inconclusive
